TRHR agonist – TRH receptor (human) agonism; P34981; TRHR cells, calcium flux fluo-8, FDSS agonist mode; activation, % at 2 µM; 0.18% of 360,000 active; AID 493084; also: 0% is about no effect
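Steps: seed TRHR cells overnight; add fluo-8 no-wash Ca dye, RT 30 min–1.5 h; record 10 s baseline; pin-transfer compounds; monitor fluorescence 1 cycle/s for the agonist window. Calcium increases flag candidate agonists.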
D1 agonist – human D1 receptor agonism. HEK293 T-REx D1 cells, calcium flux, agonist mode. activation, % at 2 µM. 1% of 360,000 active; also: 0% is about no effect
Target sequence (P21728 whole entry, looked up): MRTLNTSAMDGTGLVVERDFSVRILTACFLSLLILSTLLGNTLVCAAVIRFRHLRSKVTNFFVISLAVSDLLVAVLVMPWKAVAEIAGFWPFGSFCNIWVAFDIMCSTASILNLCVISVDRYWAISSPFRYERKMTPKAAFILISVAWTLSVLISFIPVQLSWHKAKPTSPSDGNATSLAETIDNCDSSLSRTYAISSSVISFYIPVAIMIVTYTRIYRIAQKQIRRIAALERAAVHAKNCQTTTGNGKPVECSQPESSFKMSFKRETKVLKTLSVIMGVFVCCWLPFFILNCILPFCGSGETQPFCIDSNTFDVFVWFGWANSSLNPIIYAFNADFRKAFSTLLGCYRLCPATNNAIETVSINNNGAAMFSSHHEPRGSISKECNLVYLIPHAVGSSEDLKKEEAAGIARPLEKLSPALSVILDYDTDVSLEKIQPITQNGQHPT
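Inducible HEK293 T-REx D1 cells, force-coupled to calcium signalling, were plated at 4000 cells/well with tetracycline and held overnight at 30 C. After no-wash calcium dye loading, compound-evoked calcium rise over 180 s flagged agonists.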
D1 PAM – enhances dopamine response at the human D1 receptor. P21728. HEK293 TREx D1 cells, calcium flux, dopamine EC20 potentiation. potentiation, % at 10 µM. 0.036% of 360,000 active. AID 504651; in the data active = potentiation above about 30%; also: 0% is about no effect
TRHR enhancer – TRH receptor (human) allosteric enhancement. 0.66% of 360,000 active. P34981. TRHR cells, fluo-8 calcium fluorescence, EC20 TRH enhancement. AID 493056. enhancement, % at 2 µM; in the data active = enhancement above about 30%; also: 0% is about no effect
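TRHR-expressing cells loaded with fluo-8 calcium dye were read kinetically (ex 480/em 530) during compound addition, then stimulated with an EC20 of TRH (10 nM final). Enhancement of the Gq-mediated intracellular calcium response was scored.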
D1 antagonist – blocks dopamine activation of the human D1 receptor. P21728. HEK293 TREx D1 cells, calcium flux, dopamine EC80; stronger effect = lower value. activity change, negative = inhibition, % at 10 µM. 3.2% of 360,000 active. AID 504652; in the data active = activity change below about -30%; also: % is scaled to controls: 0 for no effect and ±100 for the full control effect
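Calcium flux readout: force-coupled, inducible Hek293 Trex D1 line, cells induced overnight at 30 C with tetracycline, dye-loaded 30–90 min at RT. Antagonism scored against EC80 dopamine challenge given 180 s after compound.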
Active calls of the source: *; . = not tested or not shown. The list is not random: actives were taken first. Their share in the collection is about 4.6%. Rule as the data show it, unless noted: active = activation above about 30%; inactive = the rest.

SMILES | TRHR agonist | D1 agonist | D1 PAM | TRHR enhancer | D1 antagonist
CCOc1ccc(NC(=O)C2=NN(c3ccccc3)C(=O)CC2)cc1S(=O)(=O)N1CCCCC1 | 0.5 | 5.4 | -1.1 | -3.4 | -35.4*
CC(=O)N1CCN(C(=O)c2cccc(S(=O)(=O)N3CCN(c4ccc(F)cc4)CC3)c2)CC1 | 0.3 | 53.3* | -8.2 | -0.7 | -0.3
Oc1ccc(Nc2nc(N3CCCC3)c3ccccc3n2)cc1 | -0.5 | 1.3 | -9.8 | -1.0 | -40.0*
Cc1ccc2nc(Nc3cccc(C(F)(F)F)c3)c3nnnn3c2c1 | -0.3 | -0.3 | -1.6 | -4.5 | 1.3
Oc1ccc(C23CCCC2C2(CCCC2)c2ccc(O)cc2O3)c(O)c1 (stereo unspecified) | 0.2 | 152.4* | . | 5.2 | -8.5
CCCOc1ccccc1N/C(N)=N/c1nc(C)cc(C)n1 | 0.6 | 13.4 | -13.9 | 1.3 | -58.8*
CCOc1ccccc1N(C)C(=O)Cn1cnc2onc(-c3ccc(F)cc3)c2c1=O | 0.6 | 2.7 | 2.4 | -6.7 | -30.6*
O=C(NCCc1cccs1)C1CC(c2cccc(F)c2)=NO1 (stereo unspecified) | -1.5 | 40.2* | -6.0 | -3.2 | -6.6
CCOC(=O)c1[nH]c(C)c(/C(O)=C2\C(=O)C(=O)N(CCN(C)C)C2c2ccco2)c1C (stereo unspecified) | -0.1 | -0.4 | -2.9 | -2.6 | 18.8
Cc1ccccc1C(=O)NC1CCN(Cc2ccccc2)CC1 | 0.6 | 1.1 | -7.0 | -3.7 | -32.5*
Cc1cccc(CN2CCC(CNC(=O)c3c(C)oc4ncnc(N5CCCCC5)c34)CC2)c1 | -0.4 | 0.5 | -6.7 | -10.1 | -10.4
O=C(CCn1nnc2ccccc21)Nc1nnc(-c2ccccc2F)s1 | 0.3 | 4.9 | -4.0 | -4.2 | -12.4
CC(NC(=O)c1cccc(S(=O)(=O)N2CCN(C)CC2)c1)c1ccc(Cl)cc1Cl (stereo unspecified) | 0.4 | 15.8 | -4.7 | -7.6 | -45.3*
O=C(c1ccc(F)cc1)C1CCN(CCn2c(=S)[nH]c3ccccc3c2=O)CC1 | -0.4 | 0.5 | -2.4 | 2.9 | -78.7*
COc1ccc(NS(=O)(=O)c2ccc3[nH]c(=O)[nH]c3c2)cc1OC | 1.3 | 2.0 | -6.3 | 31.6* | -12.3
COc1ccc(-c2nnc(SCC(=O)O)n2C)cc1OC | 0.6 | 0.7 | 1.0 | 3.1 | -6.6
Cc1cc2nc(-c3cc(NC(=O)c4cc5ccccc5o4)ccc3Cl)oc2cc1C | 3.0 | 0.4 | -1.4 | -3.4 | -19.9
COc1ccccc1Nc1nc(C)c(C(=O)Nc2ccccc2)s1 | -1.0 | 2.6 | -8.5 | 7.6 | -38.4*
COc1cc(/C=C(\C#N)C(=O)N2CCOCC2)cc(Br)c1O | 1.2 | 6.5 | 1.5 | -1.6 | -6.2
Cc1oc(-c2cccc(Cl)c2)nc1CN1CCC(C(=O)NCc2ccc(F)cc2)CC1 | 0.0 | 54.2* | -3.4 | 3.3 | -17.2
CC1CN(C(=O)COc2ccc3ccccc3c2Br)CC(C)O1 (stereo unspecified) | -0.1 | 0.3 | -7.5 | -2.5 | -14.0
CCCCCN(C(=O)CCC(=O)OCc1ccc(Cl)cc1Cl)c1c(N)n(CCCC)c(=O)[nH]c1=O | 0.2 | 2.5 | -2.5 | 0.6 | 11.7
N#Cc1cc2ccccc2nc1SCC(=O)Nc1ccc(S(=O)(=O)N2CCCC2)cc1 | 9.0 | 40.7* | 5.4 | -2.0 | -4.7
CCCCN1CC(c2nc3ccccc3n2CCCCOc2c(C)cccc2C)CC1=O (stereo unspecified) | 0.9 | 4.6 | -4.5 | -0.1 | -16.6
Cc1ccc(NC(=S)NCCSc2ccc(Cl)cc2)cc1 | 1.0 | 22.4 | -10.3 | -6.1 | -37.2*
SMILES | TRHR agonist | D1 agonist | D1 PAM | TRHR enhancer | D1 antagonist
O=C(N/N=C\c1ccc(Cl)s1)c1ccc(Cn2cccn2)o1 | 0.2 | -1.8 | 1.1 | 7.5 | -6.5
CC(C)c1cc(CNC(=O)c2ccc(OC3CCN(Cc4ccccn4)CC3)cc2)on1 | 0.2 | 12.9 | -7.1 | -1.6 | -53.5*
O=C(O)c1ccc(Cn2c(SCc3cc(=O)n4cc(Br)ccc4n3)nc3ccsc3c2=O)cc1 | 1.3 | 1.3 | 4.7 | -1.9 | -30.8*
Cc1cc(N2CCN(c3ccccc3)CC2)nc(NCc2ccccc2)n1 | 1.1 | 7.5 | -3.7 | 1.5 | -49.5*
COc1ccc(C(=O)NCCS(=O)(=O)NCc2cccnc2)cc1 | 0.0 | 0.7 | -5.5 | 32.5* | -14.9
COc1ccc(C(=O)NC2CC2)cc1OC1CCN(Cc2cc(C)cc(C)c2)CC1 | 0.1 | 0.5 | -19.4 | 23.1 | -50.7*
Cc1ccc(OCCn2c(CCNC(=O)C3CCCCC3)nc3ccccc32)cc1 | -1.0 | 13.8 | -0.3 | -6.5 | -4.6
OCCN(CCO)c1nc(N2CCCCC2)c2nc(N(CCO)CCO)nc(N3CCCCC3)c2n1 | 106.3* | 318.5* | 7.7 | 13.0 | -39.0*
O=C(NCc1cccnc1)Nc1ccc(Cl)c(Cl)c1 | 0.6 | 12.9 | -6.3 | -6.7 | -45.6*
Cc1cc(C)cc(OCC(=O)N(Cc2ccc(Cl)cc2)C2CCS(=O)(=O)C2)c1 (stereo unspecified) | -0.6 | 11.3 | -1.1 | 2.5 | -0.9
CC(C)(C)OC(=O)N1CCC(c2c(C(=O)Nc3ccc4c(c3)OCCO4)cnn2-c2ccc(Cl)cc2)CC1 | 1.1 | 3.7 | 2.6 | 4.3 | 17.7
Cc1ccc(-n2c(=O)c3sccc3n(CC(=O)NC3CCCC3)c2=O)cc1 | -0.7 | 3.4 | . | -1.3 | 12.4
Cc1ccc(C)c(OCC(=O)OCC(=O)Nc2c(C)nn(-c3ccccc3)c2C)c1 | 0.0 | 6.4 | -4.2 | -6.2 | -2.5
Cc1onc(-c2c(F)cccc2Cl)c1C(=O)NC(=S)Nc1c(C)n(C)n(-c2ccccc2)c1=O | -0.2 | -0.2 | -10.3 | -1.9 | -66.7*
COC(=O)C1=C(C)N(Cc2ccccc2)C(=NCC(C)C)N[C@H]1c1ccc(Br)cc1 | -0.2 | 1.1 | -4.8 | -8.9 | 3.3
CCOC(=O)CCNC(=O)N1CCN(S(=O)(=O)c2ccc3c(ccn3C)c2)CC1 | -0.2 | 0.0 | -0.5 | -0.1 | -3.0
O=c1ccn(-c2cccc(C(F)(F)F)c2)nc1-c1ccn(-c2ccccc2)n1 | 0.0 | -1.1 | -4.0 | -5.0 | -37.6*
COc1cc(CNC(=O)c2cc(-c3ccccc3)n[nH]2)cc(OC)c1OC | -0.7 | -1.3 | -1.6 | -0.4 | 12.7
O=C(CCCc1nc(-c2ccc(Cl)cc2)no1)NC1CCCC1 | 0.8 | 6.2 | -9.5 | -0.6 | -18.3
COc1ccccc1NCC(O)Cn1c2ccccc2c2ccccc21 (stereo unspecified) | 0.2 | -0.6 | 1.6 | -6.8 | -0.6
O=C(COC(=O)CSc1ccc([N+](=O)[O-])cc1)NCCc1ccccc1 | -0.6 | 9.5 | -13.8 | -0.1 | -33.7*
CCCCN(CCCC)CCNC(=O)c1cn(CC)c2ccc(S(=O)(=O)N3CCCC3)cc2c1=O | -0.6 | 1.4 | 3.4 | 2.8 | -2.4
Cc1ccc(CCNC(=O)c2ccc(CSCc3ccc(C)cc3)o2)cc1 | 2.8 | 30.5* | -1.8 | -3.3 | -4.8
O=C(Nc1ccc(F)cc1)c1ccc(Cn2nc(N3CCN(c4ccccc4)CC3)ccc2=O)o1 | -0.5 | 1.4 | -5.2 | 0.6 | -32.3*

Screening data deposited in PubChem BioAssay by National Center for Advancing Translational Sciences (NCATS).
